24 molecules from PubChem BioAssay (NCATS) can be followed below.

Records with an inconclusive call do not appear. Some structures have more than one record in an assay (separate samples or runs), and their calls can disagree. Active and inactive are the calls of the source. Calls follow the shape of the dose curve; as a rule, active = well fitted inhibition curve with a large enough effect; inconclusive = small, poorly fitted or top-dose-only effect; inactive = no such curve, though single readings can be large or run the other way.
% is scaled to controls: 0 for no effect and ±100 for the full control effect; potency is read from the fitted curve at half-maximal effect.

The experiment deals with Cytochrome P450 2C19 (Homo sapiens) (UniProt P33261). Briefly: qHTS Assay for Inhibitors and Substrates of Cytochrome P450 2C19 (AID 899). Also: nearly all actives have a fitted effect of over 60% in size. Particulars: recombinant CYP2C19, luciferin-H EGE luminescence; series mostly up to 11.4 µM; activity, negative = inhibition: at the top concentration. The method in brief: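 Luminescent read-out of luciferin formed from Luciferin-H EGE (10uM, equal to KM). Enzyme 5nM in 50mM KPO4; compound added, 10 min at 37C, then NADPH regenerating system for 60 min at 37C. Full inhibition defined by 57uM ketoconazole.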
Sequence of Cytochrome P450 2C19 (Homo sapiens) (P33261 whole entry, looked up): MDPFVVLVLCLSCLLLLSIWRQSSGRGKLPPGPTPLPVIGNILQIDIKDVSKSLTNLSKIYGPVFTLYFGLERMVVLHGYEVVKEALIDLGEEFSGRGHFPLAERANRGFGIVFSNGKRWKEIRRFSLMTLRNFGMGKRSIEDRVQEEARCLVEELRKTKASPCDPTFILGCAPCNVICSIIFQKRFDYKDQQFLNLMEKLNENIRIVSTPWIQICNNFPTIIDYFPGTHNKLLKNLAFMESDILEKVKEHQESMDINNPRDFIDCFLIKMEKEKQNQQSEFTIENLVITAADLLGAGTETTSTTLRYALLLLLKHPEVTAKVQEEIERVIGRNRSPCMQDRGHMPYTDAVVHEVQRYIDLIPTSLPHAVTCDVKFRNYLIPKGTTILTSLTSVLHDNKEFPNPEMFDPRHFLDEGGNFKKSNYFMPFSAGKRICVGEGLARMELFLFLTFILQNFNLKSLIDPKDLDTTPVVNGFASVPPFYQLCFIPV
For `C=C(C)C(O)/C=C/c1cccc(OC)c1` (centres undefined), the Potency is 0.0126 µM (active).

As to `C=CC[C@@H]1C=C[C@H](Oc2ccc(C)cc2)[C@H](COC(=O)NCc2cccc3ccccc23)O1`, the Potency was 1.26 µM (active).

In the case of `COc1ccc(O[C@H]2C=C[C@@H](c3ccccc3)O[C@H]2COC(=O)CC/C(C)=N\O[C@@H](C)CN2CCCCc3nc(C)c(C)cc32)cc1`, the Potency is 5.01 µM (active).

`COc1ccc(O[C@H]2C=C[C@@H](c3ccccc3)O[C@H]2COC(=O)CC/C(C)=N/O[C@@H]2O[C@H](COC(C)=O)[C@H](OC(C)=O)[C@H](OC(C)=O)[C@H]2OC(C)=O)cc1`: the Potency was 1.58 µM (active).

Turning to `COc1ccc(O[C@H]2C=C[C@@H](c3ccccc3)O[C@H]2CO/N=C\C[C@@H]2C=C[C@H](OC(C)=O)[C@H](COC(C)=O)O2)cc1`, the Potency is 0.794 µM (active).

For the molecule `CCO[C@H](c1cc(OC)cc([N+](=O)[O-])c1OC)[C@H](C)/C=C\CC(=O)OC`, the Potency was 0.398 µM (active).

On to `OCC1OC(c2ccc3c(c2)OCO3)C=CC1Oc1cc(Cl)cc(Cl)c1` (centres undefined), for which the Potency is 0.0794 µM (active).

On to `C=CCOC(=O)C(C(C)=O)C(NC(=O)OC)c1ccc(F)cc1` (centres undefined), for which the Potency is 0.398 µM (active).

For `COC(=O)C/C=C\[C@@H](C)[C@@H](/C=N\OC[C@@H]1O[C@H](c2ccccc2)C=C[C@@H]1Oc1ccc(OC)cc1)OC`, the Potency was 1.58 µM (active).

For `CCCNC(=O)OC[C@@H]1O[C@H](CCO/N=C\[C@@H](C)[C@H](OCc2ccccc2)C(C)C)C=C[C@@H]1Oc1ccc(OC)cc1`, the Potency is 3.16 µM (active).

Regarding `COc1ccc(C#CC2C=CC(Oc3cc(C)cc(C)c3)C(CO)O2)cc1` (centres undefined), the Potency was 0.0631 µM (active).

Consider `COc1ccc(/C=C/N(CCc2ccc(OC)c(OC)c2)C(=O)C(F)(F)F)cc1`, for which the Potency is 0.0794 µM (active).

For `C/C=C/OC(=O)NC(c1ccccc1)[C@@]1(C(=O)OCC)CCCC1=O` (some centres undefined), the Potency is 0.0251 µM (active).

With `C=CCC1C=CC(Oc2ccc(OC)cc2)C(COC(=O)c2ccc(Br)cc2)O1` (centres undefined), the Potency is 3.16 µM (active).

As for `COc1cccc([C@@H]2Oc3ccc(OC)cc3/C(=N/OC[C@@H](O)COCc3ccco3)[C@@H]2O)c1`, the Potency was 1.58 µM (active).

Regarding `COCOc1ccc(Br)cc1C(=O)[C@H]1O[C@H]1c1cccc(OC)c1`, the Potency is 0.0631 µM (active).

For the molecule `CCCCC#CC1C=CC(Oc2ccc(OC)cc2)C(CO)O1` (centres undefined), the Potency is 2 µM (active).

On to `C[C@@H](c1ccccc1)N1C(=O)[C@H]2[C@H]3[C@H](O)[C@H](O)C/C(=N/OC[C@@H](O)COCc4ccco4)[C@@H]3CC[C@@H]2C1=O`, for which the “activity, negative = inhibition” value is 59.4% (inactive).

As to `Cc1ccc(S(=O)(=O)N[C@H]2COC(=O)[C@@H](Cc3ccccc3)NC(=O)[C@@H](C)COC(=O)C/C=C\[C@@H]2C)cc1`, the “activity, negative = inhibition” value is 52.5% (inactive).

Consider `COc1ccc(O[C@H]2C=C[C@@H](c3ccccc3)O[C@H]2CO/N=C2/[C@H]3O[C@@H]3[C@@H](O)[C@H]3[C@H]2CCn2c(=O)n(-c4ccccc4)c(=O)n23)cc1`, for which the Potency is 2.51 µM (active).

In the case of `COc1cccc([C@@H]2Oc3ccc(OC)cc3/C(=N/O[C@@H](C)c3cc(-c4c(C)cc(C)cc4C)no3)[C@@H]2O)c1`, the Potency was 1.58 µM (active).

Turning to `CCCNC(=O)OC[C@@H]1O[C@H](CCO/N=C2\c3cc(OC)ccc3O[C@H](c3cccc(OC)c3)[C@H]2O)C=C[C@@H]1Oc1ccc(OC)cc1`, the Potency was 1.58 µM (active).

On to `COC(=O)[C@@H]1CC[C@H](C)[C@@H](c2ccc(C)cc2)N1C(=O)c1ccc(/C=N\O[C@@H](C)c2cn([C@H](CO)Cc3ccccc3)nn2)cc1`, for which the Potency is 3.98 µM (active).

In the case of `CC(C)(C)c1ccc(OC2C(O)COC2/C=C/C#Cc2ccccc2)cc1` (centres undefined), the Potency is 3.16 µM (active) and inactive.
